This is part of a sample that, as a whole, favours compounds with a hit. Of some 79,000 tested, about 15% had one in any assay. The source made the active and inactive calls. No stated cut-off is given here; in the data, active means growth inhibition above about 70%; inactive means the rest.
Columns and labels:
[1] = NCI Yeast Anticancer Drug Screen. Data for the rad52 strain (AID 147);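 further: 0% = growth of vehicle-treated control cultures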; conditions: S. cerevisiae rad52 mutant growth inhibition, stronger effect = higher value
Method in brief: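 Vehicle-treated cultures served as the reference for growth inhibition of compound-exposed yeast bearing a DNA repair mutation.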

[2] = NCI Yeast Anticancer Drug Screen. Data for the wt1 strain (AID 149);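 further: 0% = growth of vehicle-treated wt1 cultures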; conditions: S. cerevisiae wt1 strain (SPY 50644) growth inhibition, stronger effect = higher value
Method in brief: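 Measured: growth of wt1 yeast under compound versus vehicle treatment, reported as inhibition.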

[3] = NCI Yeast Anticancer Drug Screen. Data for the rad50EPP+ strain (AID 151);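 further: 0% = growth of vehicle-treated control cultures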; conditions: S. cerevisiae rad50 mutant strain, stronger effect = higher value
Method in brief: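 In this screen, rad50EPP+ yeast were exposed to compounds. Growth inhibition was scored against vehicle-treated controls.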

[4] = NCI Yeast Anticancer Drug Screen. Data for the mgt1 strain (AID 153); conditions: S. cerevisiae mgt1 mutant growth inhibition, stronger effect = higher value
Method in brief: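 mgt1 strain exposed; growth vs vehicle control recorded as inhibition.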

[5] = NCI Yeast Anticancer Drug Screen. Data for the rad50 strain (AID 155);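 further: 0% = growth of vehicle-only cultures of the same strain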; conditions: S. cerevisiae rad50 strain growth inhibition, stronger effect = higher value
Method in brief: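 Growth of the mutant yeast was measured after compound exposure and referenced to vehicle-treated cultures.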

[6] = NCI Yeast Anticancer Drug Screen. Data for the mec2-1 strain (AID 157); conditions: S. cerevisiae mec2-1 strain, stronger effect = higher value
Method in brief: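 Vehicle-treated cultures served as reference for growth inhibition of compound-exposed mec2-1 yeast.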

[7] = NCI Yeast Anticancer Drug Screen. Data for the rad14 strain (AID 159);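 further: 0% = growth of vehicle-treated control cultures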; conditions: S. cerevisiae rad14 strain growth inhibition, stronger effect = higher value
Method in brief: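 Here, inhibition of yeast growth was measured after compound exposure, using a strain with a genetic defect in DNA damage repair and vehicle-treated cultures as the reference.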

[8] = NCI Yeast Anticancer Drug Screen. Data for the sgs1 mgt1 strain (AID 161);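 further: 0% = growth of cultures given vehicle only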; conditions: S. cerevisiae sgs1 mgt1 strain, stronger effect = higher value
Method in brief: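 Mutant yeast exposed to compound; growth scored against vehicle-only wells.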

[9] = NCI Yeast Anticancer Drug Screen. Data for the CLN2oe strain (AID 163);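 further: 0% = growth of vehicle-only control cultures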; conditions: S. cerevisiae CLN2oe strain, stronger effect = higher value
Method in brief: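 Inhibition relative to vehicle-treated yeast is reported. Cells: strain with genetic alteration in cell-cycle control, grown with compound.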

[10] = NCI Yeast Anticancer Drug Screen. Data for the cln2 rad14 strain (AID 165);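 further: 0% = growth equal to vehicle treated cultures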; conditions: S. cerevisiae cln2 rad14 strain, stronger effect = higher value
Method in brief: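 Each compound was tested on cln2 rad14 yeast. Inhibition of growth was calculated against vehicle-exposed controls.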

[11] = NCI Yeast Anticancer Drug Screen. Data for the bub3 strain (AID 167); conditions: S. cerevisiae bub3 mutant strain, stronger effect = higher value
Method in brief: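 Whole-cell yeast assay. The mutant strain was incubated with compounds, and growth inhibition was determined by comparison with vehicle-treated cells.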

[12] = NCI Yeast Anticancer Drug Screen. Data for the wt2 strain (AID 169);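 further: 0% = growth of vehicle-treated yeast cultures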; conditions: S. cerevisiae wt2 strain growth inhibition, stronger effect = higher value
Method in brief: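 Inhibition of yeast growth was determined after compound treatment, normalised to controls receiving only vehicle.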

[13] = NCI Yeast Anticancer Drug Screen. Data for the mlh1 strain (AID 171);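 further: 0% = growth of vehicle-treated control cultures of the same strain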; conditions: S. cerevisiae mlh1 strain growth inhibition, stronger effect = higher value
Method in brief: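 Vehicle-normalised growth inhibition of a repair- or checkpoint-altered yeast strain following compound treatment.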

[14] = NCI Yeast Anticancer Drug Screen. Data for the sgs1 strain (AID 173);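 further: 0% = growth of vehicle-only control cultures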; conditions: S. cerevisiae sgs1 mutant, stronger effect = higher value
Method in brief: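 Screen format: yeast with repair or checkpoint alterations, compound exposure, growth read relative to vehicle.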

[15] = NCI Yeast Anticancer Drug Screen. Data for the mlh1 rad18 strain (AID 175); conditions: S. cerevisiae mlh1 rad18 strain growth inhibition, stronger effect = higher value
Method in brief: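 Vehicle-treated cultures served as the reference for growth inhibition in a yeast strain carrying DNA damage repair alterations exposed to each compound.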

[16] = NCI Yeast Anticancer Drug Screen. Data for the rad18 strain (AID 177); conditions: S. cerevisiae rad18 mutant growth inhibition, stronger effect = higher value
Method in brief: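 Test articles were incubated with altered yeast defective in DNA damage repair. Results are given as inhibition of growth versus vehicle.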

[17] = at 5.0 µM (retest, dose inferred, filed as 0.5)
[18] = at 50.0 µM (retest, dose inferred, filed as 5.0)

Measured: growth inhibition

C=CC(C)(O)CCC1C(=C)C(O)CC2C(C)(C)CCCC12C (stereo unspecified)
inactive: [1]; at 1.2 µM 27% | [1]; at 3.7 µM 26% | [1]; at 11.0 µM 27% | [1]; at 33.0 µM 54% | [2]; at 1.2 µM -26% | [2]; at 3.7 µM -10% | [2]; at 11.0 µM -17% | [2]; at 33.0 µM -11% | [2]; at 100.0 µM 69% | [3]; at 1.2 µM 4% | [3]; at 3.7 µM -6% | [3]; at 11.0 µM 12% | [3]; at 33.0 µM 0% | [3]; at 100.0 µM -40% | [4]; at 1.2 µM -4% | [4]; at 3.7 µM -16% | [4]; at 11.0 µM -24% | [4]; at 33.0 µM 14% | [4]; at 100.0 µM 66% | [5]; at 1.2 µM 15% | [5]; at 3.7 µM 19% | [5]; [17] 36% | [5]; at 11.0 µM 19% | [5]; at 33.0 µM 61% | [5]; [18] 43% | [5]; at 50.0 µM 63.6% | [6]; at 1.2 µM -3% | [6]; at 3.7 µM 9% | [6]; [17] 48% | [6]; at 11.0 µM -10% | [6]; at 33.0 µM 4% | [6]; [18] 52% | [6]; at 50.0 µM 44.5% | [6]; at 100.0 µM 50% | [7]; at 1.2 µM -7% | [7]; at 3.7 µM -20% | [7]; at 11.0 µM -18% | [7]; at 33.0 µM 40% | [8]; [17] -23% | [9]; at 1.2 µM -8% | [9]; at 3.7 µM -34% | [9]; at 11.0 µM -8% | [9]; at 33.0 µM -16% | [9]; at 100.0 µM 28% | [10]; [17] 50% | [10]; [18] 66% | [10]; at 50.0 µM 16.7% | [11]; at 1.2 µM -4% | [11]; at 3.7 µM 7% | [11]; [17] 19% | [11]; at 11.0 µM 1% | [11]; at 33.0 µM 31% | [11]; at 100.0 µM 69% | [12]; at 1.2 µM -2% | [12]; at 3.7 µM -12% | [12]; at 11.0 µM -13% | [12]; at 33.0 µM 28% | [12]; at 100.0 µM 69% | [13]; at 1.2 µM -4% | [13]; at 3.7 µM -12% | [13]; at 11.0 µM -17% | [13]; at 33.0 µM 9% | [13]; at 100.0 µM 42% | [14]; at 1.2 µM 11% | [14]; at 3.7 µM 23% | [14]; at 11.0 µM 20% | [14]; at 33.0 µM 53% | [15]; [17] 23% | [15]; [18] 45% | [15]; at 50.0 µM 63.9% | [16]; at 1.2 µM -14% | [16]; at 3.7 µM -19% | [16]; at 11.0 µM -15% | [16]; at 33.0 µM 49%
active: [1]; at 100.0 µM 72% | [5]; at 100.0 µM 84% | [7]; at 100.0 µM 80% | [8]; [18] 81% | [8]; at 50.0 µM 80.5% | [11]; [18] 80% | [11]; at 50.0 µM 73% | [14]; at 100.0 µM 72% | [16]; at 100.0 µM 80%

CC(C)(C)c1nc2c(o1)C(=O)c1ccccc1C2=O
inactive: [1]; at 1.2 µM -27% | [1]; at 3.7 µM -22% | [1]; at 11.0 µM 20% | [2]; at 1.2 µM -30% | [2]; at 3.7 µM -20% | [2]; at 11.0 µM -5% | [2]; at 33.0 µM 63% | [3]; at 1.2 µM -19% | [3]; at 3.7 µM -17% | [3]; at 11.0 µM -7% | [4]; at 1.2 µM -21% | [4]; at 3.7 µM -16% | [4]; at 11.0 µM 19% | [5]; at 1.2 µM -56% | [5]; at 3.7 µM -15% | [5]; [17] 23% | [5]; at 11.0 µM 32% | [6]; at 1.2 µM 11% | [6]; at 3.7 µM 15% | [6]; [17] 14% | [6]; at 11.0 µM 27% | [6]; at 33.0 µM 57% | [7]; at 1.2 µM -15% | [7]; at 3.7 µM -5% | [7]; at 11.0 µM 13% | [8]; [17] 32% | [9]; at 1.2 µM -3% | [9]; at 3.7 µM -8% | [9]; at 11.0 µM 6% | [9]; at 33.0 µM 65% | [10]; [17] 3% | [10]; [18] 42% | [11]; at 1.2 µM -3% | [11]; at 3.7 µM 12% | [11]; [17] 52% | [11]; at 11.0 µM 36% | [12]; at 1.2 µM -41% | [12]; at 3.7 µM -26% | [12]; at 11.0 µM 32% | [13]; at 1.2 µM -6% | [13]; at 3.7 µM -3% | [13]; at 11.0 µM 25% | [14]; at 1.2 µM 7% | [14]; at 3.7 µM -10% | [14]; at 11.0 µM 36% | [15]; [17] 21%
active: [1]; at 33.0 µM 89% | [1]; at 100.0 µM 98% | [2]; at 100.0 µM 95% | [3]; at 33.0 µM 87% | [3]; at 100.0 µM 97% | [4]; at 33.0 µM 75% | [4]; at 100.0 µM 95% | [5]; at 33.0 µM 90% | [5]; [18] 91% | [5]; at 50.0 µM 85.2% | [5]; at 100.0 µM 97% | [6]; [18] 77% | [6]; at 50.0 µM 94% | [6]; at 100.0 µM 94% | [7]; at 33.0 µM 79% | [7]; at 100.0 µM 98% | [8]; [18] 70% | [8]; at 50.0 µM 93.3% | [9]; at 100.0 µM 96% | [10]; at 50.0 µM 92.1% | [11]; at 33.0 µM 87% | [11]; [18] 90% | [11]; at 50.0 µM 93% | [11]; at 100.0 µM 97% | [12]; at 33.0 µM 72% | [12]; at 100.0 µM 94% | [13]; at 33.0 µM 81% | [13]; at 100.0 µM 96% | [14]; at 33.0 µM 88% | [14]; at 100.0 µM 95% | [15]; [18] 86% | [15]; at 50.0 µM 91.5%

CCCCCCCCCCC1CCC(=O)O1 (stereo unspecified)
inactive: [1]; at 1.2 µM -2% | [1]; at 3.7 µM -2% | [1]; at 11.0 µM -1% | [1]; at 33.0 µM 4% | [2]; at 1.2 µM -2% | [2]; at 3.7 µM -2% | [2]; at 11.0 µM -2% | [2]; at 33.0 µM 3% | [3]; at 1.2 µM -2% | [3]; at 3.7 µM 3% | [3]; at 11.0 µM 11% | [3]; at 33.0 µM 22% | [3]; at 100.0 µM 38% | [4]; at 1.2 µM -2% | [4]; at 3.7 µM -1% | [4]; at 11.0 µM 0% | [4]; at 33.0 µM 8% | [5]; at 1.2 µM -1% | [5]; at 3.7 µM -46% | [5]; [17] -2% | [5]; at 11.0 µM 16% | [5]; at 33.0 µM 12% | [5]; [18] 50% | [6]; at 1.2 µM -1% | [6]; at 3.7 µM -2%
active: [1]; at 100.0 µM 99% | [2]; at 100.0 µM 98% | [4]; at 100.0 µM 100% | [5]; at 50.0 µM 97.2% | [5]; at 100.0 µM 99%

— PubChem BioAssay (NCI)
